ClpP mod: qHTS Assay for Activators of ClpP; ATP-dependent Clp protease proteolytic subunit (Bacillus subtilis (strain 168)), P80244; purified B. subtilis ClpP, FRET peptide cleavage, 20 min; Potency, µM (highest dose often 57.5 µM), for the others: at the highest dose activity change, negative = active; 1.9% of 340,000 active; active = well fitted falling curve with a large enough effect; inconclusive = small, poorly fitted or top-dose-only effect; inactive = no such curve, though single readings can be large or run the other way; note: potency is the fitted concentration of half-maximal effect; the source files actives as falling curves though it sought activators and does not explain the sign; nearly all actives have a fitted effect of over 65% in size
Target sequence (P80244 whole entry, looked up): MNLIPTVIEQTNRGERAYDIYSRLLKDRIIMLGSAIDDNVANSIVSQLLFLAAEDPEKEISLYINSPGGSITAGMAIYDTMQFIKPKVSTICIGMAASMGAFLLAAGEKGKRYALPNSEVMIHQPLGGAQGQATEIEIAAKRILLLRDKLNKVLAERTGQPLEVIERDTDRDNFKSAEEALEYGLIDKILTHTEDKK
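ClpP 10 microg/mL final, pH 8 Tris/KCl buffer with BSA, glycerol, Tween-20; compound pinned in; FRET-FV substrate; RT 20 min; Ex320/Em430; ΔFRET vs ADEP 5.8 microM, DMSO, no enzyme.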
TRPV1 agonist: activates the human vanilloid receptor TRPV1 | Q8NER1 | TRPV1-expressing cells, Fluo-8 calcium influx, agonist mode | activation, % at 8.33 µM | 0.19% of 320,000 active | AID 540275; in the data active = activation above about 80%; inconclusive = between about 30% and that limit; note: 0% is about no effect
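Fluo-8 calcium influx in TRPV1-expressing cells, kinetic read (ex 480/em 520 nm). Compound added and read 3 min for agonist activity, followed by capsaicin at EC20 final and 2 min further read for enhancement.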
hERG WT inh: inhibitors of human wildtype KCNH2 potassium channel. Q12809. U2OS, BacMam KCNH2, thallium flux FluxOr; active compounds read low. activity change, % at 1.84 µM. 0.37% of 340,000 active;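 active = maximum activity change below -70%; inconclusive = maximum activity change between -70% and -50%; inactive = maximum activity change above -50%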; note: % is set by controls: 0 for no effect and ±100 for the full control effect
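U2OS cells transduced with wild-type KCNH2 virus are loaded with FluxOr dye for 45 min, and thallium flux is measured in kinetic reads before and after stimulation buffer. Rate constants are normalized to DMSO controls.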
KCNH2 3.1 inh: blocks the human KCNH2 3.1 channel isoform | AID 720553 | activity change, % (tested at about 1.8 µM) | U2OS KCNH2 3.1, thallium flux FluxOr; active compounds read low | 0.95% of 340,000 active;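 active = maximum activity change below -70%; inconclusive = maximum activity change from -70% to -50%; inactive = maximum activity change above -50%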;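 note: thallium influx rate constant from kinetic fluorescence after stimulation buffer; % is set by controls: 0 for no effect and ±100 for the full control effect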
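Steps: virus added to U2OS suspension (4 h, RT, dark); medium with 10% FBS added, cells plated, 37 C overnight; FluxOr/Red40 loading buffer 45 min RT; stimulation buffer, 2 min kinetic read; rate constant normalized.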
p53 reactivation: restores transcriptional activity of mutant p53 | H1299 p53-A138V BP100-luciferase reporter, luminescence, 24 h | Potency, µM (doses to about 92.2 µM), inactives show top-dose activity change, positive = activation, most hits filed as activators | 0.063% of 320,000 active | AID 504706; active = well fitted activation curve with a large enough effect; inconclusive = small, poorly fitted or top-dose-only effect; inactive = no such curve, though single readings can be large or run the other way; note: potency is the fitted concentration of half-maximal effect; % of control where 0% means no effect; nearly all actives have a fitted effect of over 45% in size
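p53-null H1299 cells stably carrying temperature-sensitive p53-A138V and a BP100-luciferase reporter were pinned with compounds (4-point, 1:5 series) and held 24 hrs at 37 deg C. Luminescence was read 10 min after detection reagent.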
TRPV1 potentiator: potentiators of human vanilloid receptor 1 (TRPV1). Q8NER1. TRPV1-expressing cells, Fluo-8 calcium influx, capsaicin EC20 potentiation. potentiation, % at 8.33 µM. 0.02% of 320,000 active; in the data active = potentiation above about 80%; inconclusive = between about 30% and that limit; note: 0% is about no effect
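TRPV1-expressing cells were cultured overnight at 35.5C and loaded with Fluo-8 calcium dye for 40 to 90 min at room temperature. After a 10 s baseline, compound was added and calcium influx was read kinetically for 3 min (ex 480/em 520 nm).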
Numbers without * were called inactive. Only some compounds are listed: those with a hit (about 2.6% of all), similar ones and a draw of the others.

Results for Cc1ccc(N(CC(=O)NC2CCCCC2)C(=O)Cn2nnc(-c3ccc(C)o3)n2)cc1 ?
ClpP mod: -2%; TRPV1 agonist: 2; hERG WT inh: 5; KCNH2 3.1 inh: -5; p53 reactivation: -4%; TRPV1 potentiator: 16

What do the screens show for `Clc1nc(NCc2ccco2)c2ccccc2n1`?
ClpP mod: 4%

What do the screens show for `Cc1c(C(=O)OC(C)C(C)C[N+](C)(C)C)oc2ccccc12` (stereo not drawn)?
ClpP mod: 28µM*; TRPV1 agonist: -4; hERG WT inh: 5; KCNH2 3.1 inh: 14; p53 reactivation: -5%; TRPV1 potentiator: 5

How did Cc1ccc(C(=O)CC(=O)c2ccccc2)cc1 do in these assays?
ClpP mod: 8%; TRPV1 agonist: 81*; hERG WT inh: -13; KCNH2 3.1 inh: -4; p53 reactivation: 15%; TRPV1 potentiator: -22

What do the screens show for `CCCCNC(=O)COC(=O)c1ccccc1F`?
TRPV1 agonist: 2; hERG WT inh: -131*; KCNH2 3.1 inh: 9; p53 reactivation: -2%; TRPV1 potentiator: 11

What do the screens show for `CSc1ccc(/C=C/C(=O)Nc2ccccc2)cc1`?
ClpP mod: 0%; TRPV1 agonist: 90*; hERG WT inh: -1; KCNH2 3.1 inh: -8; p53 reactivation: inconclusive; TRPV1 potentiator: 4

Results for c1ccc(-c2sc3ccccc3c2-c2ccc(OCCN3CCOCC3)cc2)cc1 ?
ClpP mod: 32µM*; hERG WT inh: 32; KCNH2 3.1 inh: -45; p53 reactivation: -3%

How did S=C(Nc1ccccc1)Nc1nc2ccccc2n1CCOc1ccc(Br)cc1 do in these assays?
ClpP mod: -1%; TRPV1 agonist: -2; hERG WT inh: 27; KCNH2 3.1 inh: -5; p53 reactivation: 22µM*; TRPV1 potentiator: 4

How did Clc1cccc(CNCCCSc2ncccn2)c1Cl do in these assays?
TRPV1 agonist: 0; hERG WT inh: -9; KCNH2 3.1 inh: -94*; p53 reactivation: -3%; TRPV1 potentiator: 0

How did Cc1cc(C)nc(N2CCC(C(=O)NC3CCCCCC3)CC2)n1 do in these assays?
ClpP mod: -1%; hERG WT inh: -5; KCNH2 3.1 inh: 6

Results for Cn1c(NCCCCO)nc2c1c(=O)n(Cc1ccc(Cl)cc1)c(=O)n2C ?
ClpP mod: -1%

How did O=C(O)c1cccc(N/N=C/c2cccc3ccccc23)c1 do in these assays?
TRPV1 agonist: -4; hERG WT inh: 1; KCNH2 3.1 inh: -73*; p53 reactivation: inconclusive; TRPV1 potentiator: -7

How did O=C(/C=C/c1ccc2c(c1)OCO2)NCc1ccco1 do in these assays?
ClpP mod: 28µM*; TRPV1 agonist: 12; hERG WT inh: 29; KCNH2 3.1 inh: 9; p53 reactivation: inconclusive; TRPV1 potentiator: -9

Results for CCCS(=O)(=O)NC(=O)C1(C)CCCN(C(=O)c2ccc(F)cc2Cl)C1 (stereo not drawn) ?
ClpP mod: 1%

Results for COc1cccc(-n2cnc3sc(-c4ccccc4)cc3c2=O)c1 ?
ClpP mod: -1%; hERG WT inh: 3; KCNH2 3.1 inh: -25

How did COc1ccc(CNC(=O)CSc2nc(-c3ccccc3)cc(-c3cccs3)c2C#N)cc1 do in these assays?
ClpP mod: inconclusive; TRPV1 agonist: 0; hERG WT inh: 42; KCNH2 3.1 inh: 2; p53 reactivation: 3%; TRPV1 potentiator: 9

What do the screens show for `Cc1nc2ccccc2c(=O)n1C1CCCCCC1`?
ClpP mod: 25µM*; TRPV1 agonist: 6; hERG WT inh: -9; KCNH2 3.1 inh: 1; p53 reactivation: -6%; TRPV1 potentiator: 24

How did Cc1cccc(OCC(=O)Nc2ccc(O)c(-c3nc4ccccc4o3)c2)c1 do in these assays?
ClpP mod: -1%

How did Cc1ccc(S(=O)(=O)Nc2ccccc2N=Cc2ccc([N+](=O)[O-])cc2[N+](=O)[O-])cc1 do in these assays?
ClpP mod: 1%; hERG WT inh: 6; KCNH2 3.1 inh: 9

What do the screens show for `Cc1ccccc1NC(=O)C1CC(=O)N(c2ccccc2F)C1` (stereo not drawn)?
ClpP mod: 14µM*; TRPV1 agonist: -3; hERG WT inh: 6; KCNH2 3.1 inh: -5; p53 reactivation: -7%; TRPV1 potentiator: -6

Results for CC(C)NC(=O)CCCc1cn(C)c2ccccc12 ?
ClpP mod: 32µM*; TRPV1 agonist: 11; hERG WT inh: 17; KCNH2 3.1 inh: -22; p53 reactivation: -3%; TRPV1 potentiator: -24

Results for CC1CCN(CCc2nc3cc(NC(=O)COc4ccc(Cl)cc4)ccc3n2C)CC1 ?
ClpP mod: -13%; TRPV1 agonist: 7; hERG WT inh: 11; KCNH2 3.1 inh: -96*; p53 reactivation: 13%; TRPV1 potentiator: 3

How did CCOc1cc(-c2nc3c(c(CC)nn3-c3ccccc3)c3cc(OC)c(OC)cc23)ccc1O do in these assays?
ClpP mod: 4%

Results for CCOC(=O)C(=CNc1ccc(N2CCCCC2)c(S(=O)(=O)Nc2ccccc2OC)c1)C(=O)OCC ?
ClpP mod: 18µM*; hERG WT inh: 3; KCNH2 3.1 inh: 15

Results for CCCCc1ccc(NC(=O)C(=O)NCCN2CCN(C(=O)c3ccc([N+](=O)[O-])cc3)CC2)cc1 ?
TRPV1 agonist: -6; hERG WT inh: inconclusive; KCNH2 3.1 inh: -101*; p53 reactivation: 0%; TRPV1 potentiator: 4

How did CC(C)OC(=O)N(C)C[C@H]1OCc2cnnn2CCCC(=O)N([C@H](C)CO)C[C@H]1C do in these assays?
ClpP mod: -5%; hERG WT inh: 12; KCNH2 3.1 inh: 24

How did COc1ccc(CC(=O)Nc2oc(-c3ccccc3)c(-c3ccccc3)c2C#N)cc1OC do in these assays?
ClpP mod: 32µM*; TRPV1 agonist: 84*; hERG WT inh: 4; KCNH2 3.1 inh: -18; p53 reactivation: 4%; TRPV1 potentiator: -3

Results for CCCCN1C(=O)C(O)(CC(=O)c2ccc(CC)cc2)c2cc(Br)ccc21 (stereo not drawn) ?
ClpP mod: 0%

How did COc1ccc(-c2cn3nc(N4CCCC(C(=O)NCc5ccc(Cl)cc5)C4)sc3n2)cc1 (stereo not drawn) do in these assays?
ClpP mod: 2%

Results for CCC(c1nnnn1-c1c(C)cccc1C)N1CCCN(Cc2ccc(F)cc2)CC1 (stereo not drawn) ?
ClpP mod: 1%
